This is a sample that favours compounds with a hit; in the whole collection about 1.6% have one here.
KCNQ2 pot = enhances the rat KCNQ2 potassium channel | O88943 | CHO-K1 KCNQ2, FluxOR thallium flux fluorescence; stronger effect = higher value | B-score at 10 µM | 0.54% of 310,000 active;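 active = fluorescence ratio B-score at least 3 SD of library B-scores, with initial fluorescence B-score within 3 of them, cut at about 5.3 in these data; same plate scores as AID 2156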;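 note: B-score of peak minus minimum over baseline fluorescence ratio after K+ and Tl+ stimulus; positive B-score means potentiation of KCNQ2 with more thallium influx and brighter signal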
Target sequence (O88943 whole entry, looked up): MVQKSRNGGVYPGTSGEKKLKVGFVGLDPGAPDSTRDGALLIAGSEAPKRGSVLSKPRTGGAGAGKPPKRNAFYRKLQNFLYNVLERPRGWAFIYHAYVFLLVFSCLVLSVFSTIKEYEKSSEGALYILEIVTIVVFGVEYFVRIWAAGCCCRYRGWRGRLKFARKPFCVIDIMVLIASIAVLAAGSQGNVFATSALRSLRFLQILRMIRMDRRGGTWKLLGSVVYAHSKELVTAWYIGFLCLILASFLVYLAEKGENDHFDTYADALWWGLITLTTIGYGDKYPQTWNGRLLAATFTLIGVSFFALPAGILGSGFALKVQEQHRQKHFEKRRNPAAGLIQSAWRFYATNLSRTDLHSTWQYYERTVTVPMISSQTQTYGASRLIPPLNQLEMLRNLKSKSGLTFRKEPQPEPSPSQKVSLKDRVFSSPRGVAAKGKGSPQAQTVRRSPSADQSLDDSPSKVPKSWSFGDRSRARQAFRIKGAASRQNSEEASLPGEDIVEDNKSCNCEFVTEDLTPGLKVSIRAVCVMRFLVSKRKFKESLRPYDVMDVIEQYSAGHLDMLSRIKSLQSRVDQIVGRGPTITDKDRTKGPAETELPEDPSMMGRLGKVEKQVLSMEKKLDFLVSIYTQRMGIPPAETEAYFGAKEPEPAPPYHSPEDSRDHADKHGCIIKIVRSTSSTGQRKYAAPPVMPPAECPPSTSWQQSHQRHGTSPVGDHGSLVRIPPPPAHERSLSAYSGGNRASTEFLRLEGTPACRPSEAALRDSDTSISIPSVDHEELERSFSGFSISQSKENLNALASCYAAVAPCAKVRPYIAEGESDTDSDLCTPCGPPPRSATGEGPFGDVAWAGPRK
KCNQ2 block = KCNQ2 (rat) channel inhibition. CHO-K1 KCNQ2, FluxOR thallium flux, 20 min; stronger effect = lower value. 1.1% of 310,000 active. B-score at 10 µM. O88943;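 active = fluorescence ratio B-score at most minus 3 library SDs, with starting brightness B-score within 2 library SDs, cut at about -5.5 in these data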
* marks the source's active call; other numbers are inactive results; i = inactive; / = no result given.

SMILES	KCNQ2 pot	KCNQ2 block
CC(C)n1cnnc1SCC(=O)NNC(=O)COc1ccc(Cl)cc1	0.58	i
CCOC(=O)CNC(=O)N1CCCC(C(=O)c2ccccc2SC)C1 (stereo not drawn)	0.5	i
O=S(=O)(Nc1c(S(=O)(=O)c2ccccc2)c2nc3ccccc3nc2n1C1CCCCC1)c1ccccc1	-6.15	-6.15*
COc1ccccc1-n1c(CNC(=O)c2ccc(S(=O)(=O)N3CCCCC3)cc2)n[nH]c1=S	1.09	i
COc1ccc(C=O)cc1COc1ccccc1F	/	i
COc1ccc(NC(=O)CC2C(=O)N(Cc3ccccc3)C(=S)N2CCN2CCOCC2)cc1 (stereo not drawn)	/	i
Cc1ccc(N2C(=O)c3ccccc3C2Nc2ccccc2)nc1 (stereo not drawn)	/	i
COc1ccc(Br)cc1CNC(=O)c1ccc2c(c1)N(C)CCS2	-6.38	-6.38*
CCN(C(=O)CSc1nnc(-c2ccc(Cl)cc2)n1C)C1CCS(=O)(=O)C1 (stereo not drawn)	/	i
C=CCNC(=S)NNc1nc2c(c(=O)[nH]1)C1(CCCCC1)Cc1ccccc1-2	/	i
CCC(C(=O)N1CCN(c2cccc(Cl)c2)CC1)c1ccccc1 (stereo not drawn)	-5.58	-5.58*
CC1CCN(CCOc2ccc(OCc3ccccc3)cc2)CC1	0.45	i
O=C(CCC(=O)c1cccs1)NCc1cccc(C(F)(F)F)c1	-6.43	-6.43*
COc1cccc(C2c3c(oc4ccc(Cl)cc4c3=O)C(=O)N2c2cc(C)on2)c1OC (stereo not drawn)	-7.19	-7.19*
CCCn1c(NCc2cccc(OC)c2OC)nc2ccccc21	-5.86	-5.86*
COc1ccc(S(=O)(=O)NNC(=O)C23CC4CC(CC(C4)C2)C3)cc1	/	i
N#C/C(=C/c1ccc(N2CCCCC2)o1)c1cccc(F)c1	/	i
O=C(Nc1cccc(NC(=O)c2ccc(Cl)cc2Cl)c1)c1cccnc1	2.66	i
O=C(OCC(=O)N1CCCc2ccccc21)c1ccc(F)c(S(=O)(=O)N2CCOCC2)c1	0.2	i
CC(=O)N1CCCc2ccc(NS(=O)(=O)c3ccccc3)cc21	/	i
CCn1c(O)c(N=Nc2ccc(Cl)c(C(=O)O)c2)c2ccccc21	2.76	i
S=C(Nc1ccccc1)Nc1nccs1	6.55*	i
COc1ccccc1CNC(=O)CN(C)Cc1ccc(SC)cc1	/	i
COc1cccc(CC(=O)Nc2ccc3nc(C)sc3c2)c1	/	i
CC(C(=O)Nc1ccccc1Oc1ccccc1)c1ccccc1 (stereo not drawn)	8.9*	i
SMILES	KCNQ2 pot	KCNQ2 block
C=CCOC(=O)C1=C(C)NC(SCC(=O)OCC)=C(C#N)C1c1ccc(O)c(OC)c1 (stereo not drawn)	-8.14	-8.14*
O=C1NC(=O)/C(=C\c2ccccc2OCc2ccccc2)S1	0.21	i
Cc1ccc(S(=O)(=O)Nc2cccc3ncccc23)s1	5.98*	i
CCC(C)Sc1ccc(-c2nc3ccc(C)cn3c2NCc2ccccc2)cc1OC (stereo not drawn)	/	i
O=C(CSc1nccc(-c2cccs2)n1)Nc1ccc(Cl)cc1	1.39	i
Cc1[nH]c2ccccc2c1C(=O)C(=O)NCc1ccncc1	0.02	i
COc1ccc(NC(=O)C(=O)NNC(=O)C(C)Oc2ccc(Cl)cc2Cl)cc1 (stereo not drawn)	20.1*	i
COc1ccc(C(=O)Nc2ccc(NC(=O)c3cnccn3)cn2)cc1	/	i
CCOc1ccc(C(=O)NC(C(=O)NCc2ccccc2OC)C(C)C)cc1 (stereo not drawn)	/	i
O=C(c1nc2ccccn2c1CNCCCn1cccn1)N1CCCC1	2.96	i
CC(C)CCn1c(O)c(N=NC(=O)c2ccco2)c2ccccc21	/	i
COc1ccc(NC2CCCN(C(=O)c3cc(CC(C)C)nc(N)n3)C2)cc1 (stereo not drawn)	/	i
C=CCn1c(SCC(=O)Nc2ccc(C(=O)O)cc2)nnc1-c1cccnc1	/	i
O=C(O)c1cn(Cc2ccccc2)c2ccc(Cl)cc2c1=O	/	i
O=C(CSc1nnc(Cc2cccs2)n1CCc1ccccc1)N1CCCc2ccccc21	-6.47	-6.47*
CCOc1ccc(CN(C)CC(=O)Nc2cccc3ccccc23)cc1OC	/	i
CCCCc1nc2ccccc2c(=O)n1NC(=O)c1c(O)c2c(n(CC(C)C)c1=O)CCCC2	/	i
CN(C)/C=C1\C(=O)Oc2ccccc2C1=O	0.79	i
CC(=O)Nc1ccc(NC(=O)C(=O)NCC(c2ccco2)N2CCc3ccccc3C2)cc1 (stereo not drawn)	/	i
CC1(C)CC(=O)C2=C(C1)OC1=C(C2)C(=O)CC(C)(C)C1	-6.03	-6.03*
Cc1ccc(S(=O)(=O)N2c3cc(C)ccc3OCC2C(C)(C)C)cc1 (stereo not drawn)	-6.25	-6.25*
O=C(NCc1ccco1)Nc1ccc2snnc2c1	6.13*	i
O=C(/C=C/c1cccc(F)c1)NC1CCN(Cc2ccccc2)CC1	0.69	i
Cc1cc(C(=O)CCC(=O)NC(C)c2ccc(S(N)(=O)=O)cc2)c(C)s1 (stereo not drawn)	/	i
Cc1c(NC(=O)CSCc2ccco2)c(=O)n(-c2ccccc2)n1C	0.41	i
SMILES	KCNQ2 pot	KCNQ2 block
Cn1cc(CC(=O)NC2CCCCC2)c2ccccc21	5.38*	i
O=C(NC1=C(NC2CCS(=O)(=O)C2)C(=O)c2ccccc2C1=O)c1ccccc1 (stereo not drawn)	6.23*	i
COCc1nnc(NC(=O)c2ccccc2Oc2ccccc2)s1	-6.14	-6.14*
COc1ccc(C=O)cc1COc1ccc([N+](=O)[O-])c(C)c1	-6.82	-6.82*
CC1CCc2c(sc(NC(=O)c3ccccc3C(=O)O)c2C#N)C1 (stereo not drawn)	3.91	i
O=C(c1ccco1)N1CCCN(Cc2nc(-c3ccc4c(c3)OCO4)no2)CC1	1.57	i
COC(=O)CN1C(=S)N(C)C(=O)/C1=C/c1cccs1	/	i
O=[N+]([O-])c1ccccc1Sc1nccn1Cc1ccccc1	-6.46	-6.46*
N#Cc1ccc(C(=O)CN2CCN(c3ccccc3)CC2)cc1	0.07	i
O=C(NCc1ccc2c(c1)OCO2)c1ccc(S(=O)(=O)N2CCOCC2)cc1	/	i
CCn1c2ccccc2c2cc(NC(=O)C(C)Oc3ccc(OC)cc3)ccc21 (stereo not drawn)	-6.17	-6.17*
Oc1cccc(Nc2nc(NCC3CCCO3)c3ccccc3n2)c1 (stereo not drawn)	/	i
CCOc1ccc(Br)cc1S(=O)(=O)Nc1ccc(Cl)c(S(=O)(=O)N(CC)c2ccccc2)c1	0.03	i
O=C(O)c1ccc(COc2c(F)c(F)c(F)c(F)c2F)o1	0.84	i
Cc1ccc(SCC(=O)Nc2ccc(S(N)(=O)=O)cc2)cc1	/	i
CC(OC(=O)/C=C/c1cccc(F)c1)C(=O)NC1CCCCC1C (stereo not drawn)	0.45	i
Cc1nn(C(=O)CCCn2cc([N+](=O)[O-])cn2)c(C)c1Cl	/	i
CCOC(=O)c1cc2c(s1)-c1c(C)cccc1OC2	/	i
COCCCN1CCN(C2Cc3ccccc3Sc3ccc(Cl)cc32)CC1 (stereo not drawn)	/	i
